Laboratory results from PubChem BioAssay (Tox21).
Records with an inconclusive call do not appear. A call without a number means that no potency is given here. Activity calls are given as the source filed them. Unless noted, calls come from the whole dose curve.

System: not listed separately
Test: cAMP Responsive Elements (CRE) small molecule agonists, cell-based qHTS assay (AID 1963590); note: potency is the fitted concentration of half-maximal effect
Conditions: CRE-bla HEK293T, beta-lactamase FRET ratio, 3 h; series mostly up to 92.4 µM
In short: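 Beta-lactamase reporter readout: LiveBLAzer B/G FRET substrate, 2 h at room temperature, added after 3 h compound treatment of CRE-bla HEK 293T cells at 37 C/5% CO2.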
For `CC(C)NCCCC1(C(N)=O)c2ccccc2-c2ccccc21`, the Potency was “inactive”.
With `CC(C(=O)O)c1cccc(Oc2ccccc2)c1` (configuration not stated) the Potency was “inactive”.
In the case of `CC(C)=CCC[C@@](C)(O)[C@H]1CC=C(C)CC1`, the Potency is reported as “inactive”.
In the case of `O=C(O)C[C@H](O)C[C@H](O)/C=C/c1c(C2CC2)nc2ccccc2c1-c1ccc(F)cc1`, the activation is reported as 0.303% [at 19 µM] (inactive).
For `O=P(O)(O)OCC(O)CO` (configuration not stated), the Potency was “inactive”.
With `COC(=O)[C@H]1[C@H]2C[C@@H]3c4[nH]c5cc(OC)ccc5c4CCN3C[C@H]2C[C@@H](OC(=O)COc2ccc(OC)cc2)[C@@H]1OC` the Potency was “inactive”.
In the case of `CCC(=O)OC(=O)CC`, the Potency is reported as “inactive”.
In the case of `O=C1c2ccccc2C(=O)N1CO`, the Potency is reported as “inactive”.
For `C[N+]12CCC(CC1)C(OC(=O)C(O)(c1ccccc1)c1ccccc1)C2` (configuration not stated), the Potency was “inactive”.
For `Cc1cccc([N+](=O)[O-])c1C(=O)O`, the Potency was “inactive”.
For `Nc1nc2c(ncn2COCCO)c(=O)[nH]1`, the Potency was “inactive”.
For `C[N+]1(CC2COC(c3ccccc3)(c3ccccc3)O2)CCCCC1` (configuration not stated), the activation was -0.37% [at 19 µM] (inactive).
In the case of `Cc1ncc(CO)c(C=O)c1O`, the Potency is reported as “inactive”.
For `CC(C)c1ccc(C#N)cc1`, the Potency was “inactive”.
With `CN(C)CCN1CCOCC1` the Potency was “inactive”.
In the case of `CCOC(=O)[C@H](C)O`, the Potency is reported as “inactive”.
With `CO[C@@]1(NC(=O)CSCC#N)C(=O)N2C(C(=O)O)=C(CSc3nnnn3C)CS[C@@H]21` the Potency was “inactive”.
In the case of `O=C(Nc1ccccc1)Nc1ccccc1`, the Potency is reported as “inactive”.
In the case of `O=C(O)c1ccc[n+]([O-])c1`, the Potency is reported as “inactive”.
In the case of `NC(Cc1ccc(Cl)cc1)C(=O)O` (configuration not stated), the activation is reported as -0.737% [at 0.349 µM] (inactive).
For `CCCCCCCCCCc1ccccc1`, the Potency was “inactive”.
In the case of `CO[C@@H]1[C@H](OC(=O)/C=C/C=C/C=C/C=C/C(=O)O)CC[C@]2(CO2)[C@H]1[C@@]1(C)O[C@@H]1CC=C(C)C`, the Potency is reported as “inactive”.
For `CN1C(=O)OC(C)(C)C1=O`, the Potency was “inactive”.
For `FC(F)(F)c1ccc(Cl)cc1Cl`, the Potency was “inactive”.
For `O=C(CCC1CCN(Cc2ccccc2)CC1)c1ccc2c(c1)NCCCC2`, the Potency was “inactive”.
In the case of `Cn1c(=O)[nH]c2ncn(C)c2c1=O`, the Potency is reported as “inactive”.
For `Nc1nc(Cl)nc2c1ncn2[C@@H]1O[C@H](CO)[C@@H](O)[C@@H]1F`, the Potency was 29.8 µM (active).
In the case of `CC(C)(C)C1=CC(=O)C(C(C)(C)C)=CC1=O`, the Potency is reported as “inactive”.
With `Cc1c(C(=O)NCCO)[n+](=O)c2ccccc2n1[O-]` the Potency was “inactive”.
In the case of `C=CC(C)(CCC=C(C)C)OC(=O)C(C)C` (configuration not stated), the Potency is reported as “inactive”.
For `CN1Cc2cc(C(=O)N3CCC(C4CCNCC4)CC3)ccc2N[C@@H](CC(=O)O)C1=O`, the Potency was “inactive”.
With `[O-][n+]1cccc(CO)c1` the Potency was “inactive”.
In the case of `CC(=O)c1c(C)cc(C(C)(C)C)cc1C`, the Potency is reported as “inactive”.
With `O=S1(=O)c2cccc3cccc(c23)N1CCCN1CCN(c2ccc(F)cc2)CC1` the Potency was “inactive”.

System: not listed separately
Test: cAMP Responsive Elements (CRE) small molecule antagonists, cell-based qHTS assay (AID 1963591; active = well fitted inhibition curve with a large enough effect in the signal ratio in the repeat runs, not every such curve was filed as active; the % refers to the signal ratio)
Conditions: CRE-bla HEK293T, beta-lactamase FRET ratio; series mostly up to 92.4 µM
In short: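 HEK293T CRE-bla; 18 h preincubation; compound pin-transfer; NKH477 0.25 uM final, 3 h, 37 C; LiveBLAzer FRET substrate 2 h RT.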
With `CC(C)NCCCC1(C(N)=O)c2ccccc2-c2ccccc21` the Potency was “inactive”.
For `CC(C(=O)O)c1cccc(Oc2ccccc2)c1` (configuration not stated), the Potency was “inactive”.
With `CC(C)=CCC[C@@](C)(O)[C@H]1CC=C(C)CC1` the Potency was “inactive”.
In the case of `O=P(O)(O)OCC(O)CO` (configuration not stated), the Potency is reported as “inactive”.
In the case of `Cc1ccc2c(Cl)cc(Cl)c(O)c2n1`, the Potency is reported as “inactive”.
In the case of `CCC(=O)OC(=O)CC`, the Potency is reported as “inactive”.
With `O=C1c2ccccc2C(=O)N1CO` the Potency was “inactive”.
For `C[N+]12CCC(CC1)C(OC(=O)C(O)(c1ccccc1)c1ccccc1)C2` (configuration not stated), the Potency was “inactive”.
For `Cc1cccc([N+](=O)[O-])c1C(=O)O`, the Potency was “inactive”.
For `Nc1nc2c(ncn2COCCO)c(=O)[nH]1`, the Potency was “inactive”.
With `C[N+]1(CC2COC(c3ccccc3)(c3ccccc3)O2)CCCCC1` (configuration not stated) the activity change, negative = inhibition was 1.85% [at 18.9 µM] (inactive).
In the case of `CC(C)c1ccc(C#N)cc1`, the Potency is reported as “inactive”.
In the case of `CN(C)CCN1CCOCC1`, the Potency is reported as “inactive”.
With `CCOC(=O)[C@H](C)O` the Potency was “inactive”.
In the case of `CO[C@@]1(NC(=O)CSCC#N)C(=O)N2C(C(=O)O)=C(CSc3nnnn3C)CS[C@@H]21`, the Potency is reported as “inactive”.
In the case of `O=C(O)c1ccc[n+]([O-])c1`, the Potency is reported as “inactive”.
With `NC(Cc1ccc(Cl)cc1)C(=O)O` (configuration not stated) the activity change, negative = inhibition was 2.88% [at 0.349 µM] (inactive).
In the case of `CCCCCCCCCCc1ccccc1`, the Potency is reported as “inactive”.
For `FC(F)(F)c1ccc(Cl)cc1Cl`, the Potency was “inactive”.
With `Nc1nc(Cl)nc2c1ncn2[C@@H]1O[C@H](CO)[C@@H](O)[C@@H]1F` the Potency was “inactive”.
For `CC(C)(C)C1=CC(=O)C(C(C)(C)C)=CC1=O`, the Potency was “inactive”.
With `Cc1c(C(=O)NCCO)[n+](=O)c2ccccc2n1[O-]` the Potency was “inactive”.
With `C=CC(C)(CCC=C(C)C)OC(=O)C(C)C` (configuration not stated) the Potency was “inactive”.
With `CN1Cc2cc(C(=O)N3CCC(C4CCNCC4)CC3)ccc2N[C@@H](CC(=O)O)C1=O` the Potency was “inactive”.
In the case of `[O-][n+]1cccc(CO)c1`, the Potency is reported as “inactive”.
With `Cc1cc(C(=O)O)ccc1[N+](=O)[O-]` the Potency was “inactive”.

Target: Beta-2 adrenergic receptor (Homo sapiens) (UniProt P07550)
Sequence (P07550 whole entry, looked up): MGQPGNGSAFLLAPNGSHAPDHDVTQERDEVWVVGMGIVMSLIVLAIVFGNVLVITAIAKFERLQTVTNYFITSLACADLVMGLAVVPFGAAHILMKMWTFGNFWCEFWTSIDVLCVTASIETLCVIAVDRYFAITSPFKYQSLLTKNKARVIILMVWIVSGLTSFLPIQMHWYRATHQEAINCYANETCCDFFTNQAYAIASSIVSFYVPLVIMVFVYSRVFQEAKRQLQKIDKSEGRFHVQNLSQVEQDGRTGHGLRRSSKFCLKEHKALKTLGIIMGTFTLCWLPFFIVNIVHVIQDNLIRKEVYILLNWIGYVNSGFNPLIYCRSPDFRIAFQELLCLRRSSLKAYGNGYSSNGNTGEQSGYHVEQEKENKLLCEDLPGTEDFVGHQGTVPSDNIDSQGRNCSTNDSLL
Test: Adrenergic beta2 receptor (ADRB2) small molecule antagonists, cell-based qHTS assay (AID 1963592); note: nearly all actives have a fitted effect of over 50% in size; note: potency is the fitted concentration of half-maximal effect
Conditions: CHO-ADRB2 cells, isoproterenol-stimulated cAMP HTRF ratio, 0.5 h; series mostly up to 92.4 µM
In short: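 Assay format: CHO-ADRB2 cells, 18-20hr seeding at 37C/5% CO2, then compound plus 1nM isoproterenol agonist mix for 0.5hr RT. Homogeneous time-resolved fluorescence cAMP detection after 1hr, expressed as 665/615 nm ratio.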
With `CC(C(=O)O)c1cccc(Oc2ccccc2)c1` (configuration not stated) the Potency was “inactive”.
For `CC(C)=CCC[C@@](C)(O)[C@H]1CC=C(C)CC1`, the Potency was “inactive”.
With `O=P(O)(O)OCC(O)CO` (configuration not stated) the Potency was “inactive”.
In the case of `Cc1ccc2c(Cl)cc(Cl)c(O)c2n1`, the Potency is reported as “inactive”.
In the case of `CCC(=O)OC(=O)CC`, the Potency is reported as “inactive”.
For `O=C1c2ccccc2C(=O)N1CO`, the Potency was “inactive”.
For `C[N+]12CCC(CC1)C(OC(=O)C(O)(c1ccccc1)c1ccccc1)C2` (configuration not stated), the Potency was “inactive”.
For `Cc1cccc([N+](=O)[O-])c1C(=O)O`, the Potency was “inactive”.
In the case of `Nc1nc2c(ncn2COCCO)c(=O)[nH]1`, the Potency is reported as “inactive”.
In the case of `C[N+]1(CC2COC(c3ccccc3)(c3ccccc3)O2)CCCCC1` (configuration not stated), the activity change, negative = inhibition is reported as -7.43% [at 19 µM] (inactive).
With `Cc1ncc(CO)c(C=O)c1O` the Potency was “inactive”.
With `CC(C)c1ccc(C#N)cc1` the Potency was “inactive”.
In the case of `CN(C)CCN1CCOCC1`, the Potency is reported as “inactive”.
For `CCOC(=O)[C@H](C)O`, the Potency was “inactive”.
For `O=C(Nc1ccccc1)Nc1ccccc1`, the Potency was 68.9 µM (active).
For `NC(Cc1ccc(Cl)cc1)C(=O)O` (configuration not stated), the activity change, negative = inhibition was -0.117% [at 0.349 µM] (inactive).
For `CCCCCCCCCCc1ccccc1`, the Potency was “inactive”.
With `Cc1ccccc1N1C(=O)c2cc(S(N)(=O)=O)c(Cl)cc2NC1C` (configuration not stated) the Potency was “inactive”.
In the case of `CCOc1cc([N+](=O)[O-])c(OCC)cc1N1CCOCC1`, the Potency is reported as “inactive”.
In the case of `CO[C@@H]1[C@H](OC(=O)/C=C/C=C/C=C/C=C/C(=O)O)CC[C@]2(CO2)[C@H]1[C@@]1(C)O[C@@H]1CC=C(C)C`, the Potency is reported as “inactive”.
For `CN1C(=O)OC(C)(C)C1=O`, the Potency was “inactive”.
For `O=C(CCC1CCN(Cc2ccccc2)CC1)c1ccc2c(c1)NCCCC2`, the Potency was “inactive”.
With `Cn1c(=O)[nH]c2ncn(C)c2c1=O` the Potency was “inactive”.
For `Nc1nc(Cl)nc2c1ncn2[C@@H]1O[C@H](CO)[C@@H](O)[C@@H]1F`, the Potency was “inactive”.
In the case of `CC(C)(C)C1=CC(=O)C(C(C)(C)C)=CC1=O`, the Potency is reported as “inactive”.
With `Cc1c(C(=O)NCCO)[n+](=O)c2ccccc2n1[O-]` the Potency was “inactive”.
For `C=CC(C)(CCC=C(C)C)OC(=O)C(C)C` (configuration not stated), the Potency was “inactive”.
For `CN1Cc2cc(C(=O)N3CCC(C4CCNCC4)CC3)ccc2N[C@@H](CC(=O)O)C1=O`, the Potency was “inactive”.
For `[O-][n+]1cccc(CO)c1`, the Potency was “inactive”.
For `CC(C)=CCC/C(C)=C/C=N/O`, the Potency was “inactive”.
With `CC(=O)c1c(C)cc(C(C)(C)C)cc1C` the Potency was “inactive”.
In the case of `O=S1(=O)c2cccc3cccc(c23)N1CCCN1CCN(c2ccc(F)cc2)CC1`, the Potency is reported as 33.5 µM (active).
